PubChem BioAssay (NCATS)
Several values for one entry are separate records, joined by “and”; a condition that tells them apart may be missing. Equal values may be shown once. Records with an inconclusive call do not appear. Activity calls are given as the source filed them. Unless noted, the call rests on the fitted dose curve; in most records, active means well fitted curve in the direction sought with a large enough effect; inconclusive means small, poorly fitted or top-dose-only effect, or another doubt; inactive means no such curve, though single readings can be large; an effect the other way counts as inactive or inconclusive. Peptide text beside a SMILES is read from it.

Key:
[1] = Cellular Toxicity (caspase-3) Jurkat (AID 655);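 further: cells exposed to compound for 16 h at 37 °C before reading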; further: potency means the concentration at half of the fitted maximal effect
How it was run: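 5000 Jurkat cells/well; compound 16 hr, 37 °C; Caspase-Glo 3/7 added, 20 min RT; luminescence read. Norm: DMSO = 0%, tamoxifen 100 uM = 100%. AC50, Hill model.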

[2] = Cellular Toxicity (caspase-3) HUV-EC-C (AID 656)
How it was run: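 qHTS; HUV-EC-C, 1000 cells/well; 5 hr settle, 16 hr cmpd, 37°C; Caspase-Glo 3/7, 20 min RT; luminescence. Norm: DMSO = 0%, tamoxifen 100 uM = 100%. Hill-fit AC50.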

[3] = Cellular Toxicity (caspase-3) SHSY5Y (AID 657);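 further: cells exposed to compound for 16 hours at 37 °C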
How it was run: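 qHTS, SH-SY5Y, 1500 cells/well, 5 h pre-incubation 37 °C; compound 16 h 37 °C; Caspase-Glo 3/7 1 h RT; luminescence. Norm.: DMSO = 0, 10 uM staurosporine = 100%. Hill fit → AC50.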

[4] = Cellular Toxicity (caspase-3) BJ (AID 658);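 further: cells exposed to compound for 16 hours; 0% = DMSO basal and 100% = 10 µM staurosporine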
How it was run: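 Caspase-Glo 3/7 luminescence, read 1 hr after reagent at room temperature, in normal BJ fibroblasts exposed 16 hours at 37 °C. AC50 values from Hill-equation concentration-response, scaled between DMSO basal and 10 uM staurosporine as 100%.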

[5] = Cellular Toxicity (caspase-3) MRC-5 (AID 659);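 further: 0% = DMSO basal and 100% = 10 µM staurosporine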
How it was run: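 Luminescent Caspase-Glo 3/7 read-out (1 h, room temperature) after a 16 h, 37 °C compound exposure of MRC-5 lung fibroblasts at 1500 cells/well. Concentration-response AC50 from Hill equation; 0% DMSO, 100% 10 uM staurosporine.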

[6] = Cellular Toxicity (caspase-3) Mesangial (AID 660);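 further: combined caspase 3 and 7 activity read by Caspase-Glo luminescence; cells exposed to compound for 16 h before the caspase read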
How it was run: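 Caspase 3/7 activation measured by Caspase-Glo 3/7 luminescence (20 min, room temperature) following 16 h exposure of mesangial cells (1000/well); AC50 from Hill-equation fit, normalized to DMSO and 100 uM tamoxifen.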

[7] = Cellular Toxicity (caspase-3) SK-N-SH (AID 661);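 further: cells exposed to compound for 16 hours; 0% = DMSO basal and 100% = 10 µM staurosporine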
How it was run: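 Caspase 3/7 activation was read by luminogenic substrate cleavage after 16 hour treatment of SK-N-SH cells. Signal was scaled between DMSO and 10 uM staurosporine, and concentration-response data were fitted with the Hill equation for AC50.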

[8] = Cellular Toxicity (caspase-3) H-4-II-E (AID 663);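 further: cells exposed to compound for 16 hr before readout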
How it was run: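 Caspase 3/7 activation measured by luminescent aminoluciferin substrate cleavage after 16 hr compound treatment of H-4-II-E cells in complete medium. Increase normalized between DMSO (basal) and 100 uM tamoxifen (100%); Hill-equation AC50 from concentration-response.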

[9] = Cellular Toxicity (caspase-3) Hek293 (AID 664); conditions: HEK293 caspase-3 activation, DMSO = 0%, 100 µM tamoxifen = 100%; at 92.2 µM (top of the series);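 further: cells exposed to compound for 16 h at 37 °C before readout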
How it was run: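 Concentration-response qHTS: caspase 3/7 activation measured by luminescent aminoluciferin substrate cleavage after 16 h compound exposure of Hek 293 cells. AC50 from Hill equation, with DMSO as basal and 100 uM tamoxifen as 100%.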

[10] = target: 3',5'-cyclic-AMP phosphodiesterase 4B (Homo sapiens) (UniProt Q07343); experiment: qHTS Assay for Inhibitors of PDE-IV (AID 607; active means well fitted activation curve with a large enough effect in the main read-out, with a control signal flat, not every such curve was filed as active; further: % of control where 0% means no effect)
How it was run: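 HEK293 ACTOne cells with CNG channel (1000/well), endogenous PDE4; membrane potential dye, compounds up to 22.9 uM final. Fluorescence Ex 535/Em 590; RO 20-1724 (100 uM final) as reference.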

3',5'-cyclic-AMP phosphodiesterase 4B (Homo sapiens), sequence (Q07343 whole entry, looked up): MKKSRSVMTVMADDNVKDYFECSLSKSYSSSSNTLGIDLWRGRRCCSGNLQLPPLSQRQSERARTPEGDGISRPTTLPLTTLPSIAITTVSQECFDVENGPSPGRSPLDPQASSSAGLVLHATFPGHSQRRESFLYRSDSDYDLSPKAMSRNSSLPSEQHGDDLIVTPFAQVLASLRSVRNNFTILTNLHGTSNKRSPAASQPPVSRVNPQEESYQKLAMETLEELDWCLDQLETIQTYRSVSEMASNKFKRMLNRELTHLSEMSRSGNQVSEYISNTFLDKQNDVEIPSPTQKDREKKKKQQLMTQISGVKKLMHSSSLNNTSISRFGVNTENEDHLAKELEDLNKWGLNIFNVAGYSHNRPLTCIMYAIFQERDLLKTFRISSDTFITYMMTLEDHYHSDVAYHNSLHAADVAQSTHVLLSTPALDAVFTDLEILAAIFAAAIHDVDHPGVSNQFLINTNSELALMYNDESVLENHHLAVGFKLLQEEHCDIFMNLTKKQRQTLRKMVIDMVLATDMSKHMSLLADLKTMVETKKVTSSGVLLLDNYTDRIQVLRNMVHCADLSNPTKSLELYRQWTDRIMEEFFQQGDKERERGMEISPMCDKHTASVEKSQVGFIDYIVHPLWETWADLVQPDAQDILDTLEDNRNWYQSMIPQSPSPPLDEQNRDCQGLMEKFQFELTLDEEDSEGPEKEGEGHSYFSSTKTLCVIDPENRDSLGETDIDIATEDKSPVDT

COc1c2occc2cc2ccc(=O)oc12
inactive: Potency [1] | outcome [2] | outcome [3] | outcome [4] | outcome [5] | outcome [6] | outcome [7] | outcome [8] | caspase-3 activation [9] 2.24%

CCN(CC)C(=S)SSC(=S)N(CC)CC
inactive: outcome [10]

O=c1c(O)c(-c2ccc(O)cc2O)oc2cc(O)cc(O)c12
inactive: outcome [10]

CCc1nc(N)nc(N)c1-c1ccc(Cl)cc1
active: Potency [1] 31.6 µM | caspase-3 activation [9] 101%
inactive: outcome [2] | outcome [3] | outcome [4] | outcome [5] | outcome [6] | outcome [7] | outcome [8]

CN(C)c1ccc2nc3ccc(=[N+](C)C)cc-3sc2c1
inactive: Potency [1] | outcome [2] | outcome [3] | outcome [4] | outcome [5] | outcome [6] | outcome [7] | outcome [8] | caspase-3 activation [9] -0.51%

CS(=O)(=O)OCCCCOS(C)(=O)=O
inactive: Potency [1] | outcome [2] | outcome [3] | outcome [4] | outcome [5] | outcome [6] | outcome [7] | outcome [8] | caspase-3 activation [9] -0.303% and 2.3%

COC(=O)[C@H](Cc1ccccc1)NC(=O)[C@@H](N)CC(=O)O (H-Asp-Phe-OMe)
inactive: Potency [1] | outcome [2] | outcome [3] | outcome [4] | outcome [5] | outcome [6] | outcome [7] | outcome [8] | caspase-3 activation [9] 1.4%

O=C1NC(=O)C(c2ccccc2[N+](=O)[O-])=C1Nc1ccc(O)c(Cl)c1
inactive: outcome [10]

Nc1ccc(S(N)(=O)=O)cc1
inactive: outcome [10] | Potency [1] | outcome [2] | outcome [3] | outcome [4] | outcome [5] | outcome [6] | outcome [7] | outcome [8] | caspase-3 activation [9] -1.76%

CCCCc1ccc2nc(NC(=O)OC)[nH]c2c1
inactive: outcome [10]

Oc1ccc(OCc2ccccc2)cc1
inactive: outcome [10]

CNC[C@H](O)c1ccc(O)c(O)c1
inactive: outcome [10]

Cc1cc(O)c2c(c1)C(=O)c1cc(O)cc(O)c1C2=O
inactive: outcome [10] | Potency [1] | outcome [2] | outcome [3] | outcome [4] | outcome [5] | outcome [6] | outcome [7] | outcome [8] | caspase-3 activation [9] -8.76%

Cc1cc(=O)oc2cc(O)ccc12
inactive: outcome [10]

Cc1ccc(C)c(OCCCC(C)(C)C(=O)O)c1
inactive: outcome [10] | Potency [1] | outcome [2] | outcome [3] | outcome [4] | outcome [5] | outcome [6] | outcome [7] | outcome [8] | caspase-3 activation [9] -2.65%

NS(=O)(=O)c1cc(C(=O)O)c(NCc2ccco2)cc1Cl
inactive: outcome [10] | Potency [1] | outcome [2] | outcome [3] | outcome [4] | outcome [5] | outcome [6] | outcome [7] | caspase-3 activation [9] 2.23%

N=C(N=C(N)N)N1CCOCC1
inactive: outcome [10]

CC(=O)Nc1ccc(O)cc1
inactive: Potency [1] | outcome [2] | outcome [3] | outcome [4] | outcome [5] | outcome [6] | outcome [7] | outcome [8] | caspase-3 activation [9] -1.09%

CCC1=C(C)CN(C(=O)NCCc2ccc(S(=O)(=O)NC(=O)NC3CCC(C)CC3)cc2)C1=O (centres undefined)
inactive: outcome [10]

c1ccc2[nH]c(-c3cscn3)nc2c1
inactive: outcome [10] | Potency [1] | outcome [2] | outcome [3] | outcome [4] | outcome [5] | outcome [6] | outcome [7] | outcome [8] | caspase-3 activation [9] -8.39%

CCCc1cc(=O)[nH]c(=S)[nH]1
inactive: outcome [10] | Potency [1] | outcome [2] | outcome [3] | outcome [4] | outcome [5] | outcome [6] | outcome [7] | outcome [8] | caspase-3 activation [9] 1.8%

Cc1nc2n(c(=O)c1CCN1CCC(c3noc4cc(F)ccc34)CC1)CCCC2
inactive: outcome [10]

CCCCC(CC)COC(=O)C(C#N)=C(c1ccccc1)c1ccccc1 (centres undefined)
inactive: Potency [1] | outcome [2] | outcome [3] | outcome [4] | outcome [5] | outcome [6] | outcome [7] | outcome [8] | caspase-3 activation [9] 2.23%

O=C(NCCO[N+](=O)[O-])c1cccnc1
inactive: outcome [10]

Cc1cccc(C#Cc2ccccc2)n1
inactive: outcome [10]
